A selection: hits, their analogues and other compounds. The true share with any hit is near 31%.
CYP2C9 act: CYP2C9 (human) activation; P11712; actives 1.4% (n = 96,000); activation factor at 5 µM; AID 1024; recombinant CYP2C9, luciferin-H conversion, luminescence; active compounds read high; factor 1 = untreated enzyme, 0 = blocked;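 active = activation factor of 2 or more for CYP2C9 at a 5 µM dose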;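 also: 0 = sulfaphenazole-blocked wells and 1 = vehicle-only wells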
Target sequence (P11712 whole entry, looked up): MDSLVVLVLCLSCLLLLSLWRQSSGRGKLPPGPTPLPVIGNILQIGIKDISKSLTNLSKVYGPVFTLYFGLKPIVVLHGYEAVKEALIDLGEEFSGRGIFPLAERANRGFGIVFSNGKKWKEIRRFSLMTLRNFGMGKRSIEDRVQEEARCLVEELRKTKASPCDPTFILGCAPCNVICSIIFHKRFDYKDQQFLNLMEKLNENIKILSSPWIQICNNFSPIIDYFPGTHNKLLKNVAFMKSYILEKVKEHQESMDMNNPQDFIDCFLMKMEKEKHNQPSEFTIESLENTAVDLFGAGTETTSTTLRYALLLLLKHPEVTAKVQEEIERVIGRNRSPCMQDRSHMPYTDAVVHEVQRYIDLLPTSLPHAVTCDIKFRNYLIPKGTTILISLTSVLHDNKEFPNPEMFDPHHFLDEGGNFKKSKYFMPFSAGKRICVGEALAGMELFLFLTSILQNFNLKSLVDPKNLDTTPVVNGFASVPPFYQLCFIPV
CYP2C9 inh: inhibitors of human CYP2C9 | CYP2C9 Supersomes, luciferin-H conversion, luminescence | inhibition, % at 5 µM | actives 20% (n = 96,000);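 active = blocking of liver enzyme CYP2C9 beyond about 50% at 5 µM, limit read from the data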
CYP2C19 inhib: human CYP2C19 inhibition | P33261 | CYP2C19 Supersomes, luciferin-H EGE luminescence, 30 min | actives 21% (n = 96,000) | inhibition, % at 5 µM;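 active = CYP2C19 inhibition above a set limit at 5 µM in the primary screen, cut at about 50% in these data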;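 also: plate controls were negative control wells for no effect and 2.5 mM tranylcypromine positive control for full effect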
CYP2C19 activ: activators of human cytochrome P450 2C19; recombinant CYP2C19, luciferin-H EGE luminescence; active compounds read high; 0 = fully inhibited enzyme, 1 = untreated enzyme; activation factor at 5 µM; AID 1025; P33261; 96,000 tested, under 10 active;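 active = activation factor of at least 2 at 5 µM in the primary screen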;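 also: 0 = wells with 2.5 mM tranylcypromine and 1 = vehicle-only wells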
* marks the source's active call; other numbers are inactive results.

SMILES | CYP2C9 act | CYP2C9 inh | CYP2C19 inhib | CYP2C19 activ
O=C(COc1ccc(S(=O)(=O)NC2CCCC2)cc1)N1CCCCCC1 | 0.6 | 36 | 8 | 0.9
CC(C)OC(=O)CSc1nnc(-c2cnccn2)n1Cc1ccco1 | 0.7 | 25 | -12 | 1.1
COc1ccc(-c2nc(N)ncc2-c2csc(C)n2)c(O)c1 | 1 | 3 | 87* | 0.1
CNC(=O)CSCCn1c(SCC(=O)NC)nc2ccccc2c1=O | 0.7 | 26 | 8 | 0.9
COc1cccc(NC(=O)C2CCN(Cc3cnn(-c4ccccc4)c3-n3cccc3)CC2)c1 | 0.3 | 67* | 18 | 0.8
NC(=O)c1ccc(C(F)(F)F)n(Cc2c(Cl)cccc2Cl)c1=O | 0.8 | 20 | 28 | 0.7
c1ccc2c(c1)nc1sccn12 | 1.4 | -38 | -11 | 1.1
Cn1c(=O)c2cn(-c3ccccc3)cc2n(C)c1=O | 0.9 | 9 | 15 | 0.8
O=C(CSCCSCC(=O)c1ccco1)c1ccco1 | 0.7 | 28 | 4 | 1
Cc1ccc(C)c(N(C)C(=O)COc2cc(=O)n(C)c3ccccc23)c1 | 0.6 | 35 | 34 | 0.7
N#Cc1c(-c2ccccc2)cc(-c2ccco2)c(C#N)c1N | 0.8 | 24 | 31 | 0.7
O=C(c1ccccc1)c1cc(F)c(N2CCOCC2)cc1Cl | 1.2 | -17 | 59* | 0.4
CCOc1ccc(CCNC(=O)Cn2c(=O)oc3ccccc32)cc1OCC | 0.4 | 62* | 84* | 0.2
Cc1cc2n(n1)C(c1ccc3c(c1)OCO3)Nc1c(C)cccc1-2 (stereo not given) | 0.1 | 92* | 98* | 0
Cc1cc(C(=O)CN2C(=O)c3ccccc3S2(=O)=O)c(C)n1-c1ccccc1 | 0.3 | 66* | 79* | 0.2
Cc1ccccc1N(CC(=O)NCC1CCCO1)C(=O)C1(C)CC(=O)N=C2C=CC=CN21 (stereo not given) | 1 | -4 | -8 | 1.1
Cc1cc(C(=O)O)c(CCCN)s1 | 1.1 | -8 | -4 | 1
CN1CCN(C/C(=C2/N=C(c3ccccc3)OC2=O)N(C)C)CC1 | 1.1 | -11 | -8 | 1.1
COc1ccc(CCNC(=O)CSc2nc(C)nc3c2c(=O)n(C)c(=O)n3C)cc1OC | 1.1 | -11 | -12 | 1.1
O=C(O)c1ccc2c(c1)C(=O)N(c1cc(C(=O)O)ccc1Br)C2=O | 0.9 | 8 | 9 | 0.9
COc1ccc(OC)c(S(=O)(=O)Nc2ccc(O)c(Sc3ncn[nH]3)c2)c1 | 0.6 | 43 | 80* | 0.2
CC(=O)N(c1cccc(C)c1)C1SC(=O)N(c2ccccc2)C1=O (stereo not given) | 0.6 | 44 | 68* | 0.3
Cc1occc1C(=O)N1CCN(C(=O)C2CCCO2)CC1 (stereo not given) | 1.2 | -17 | -7 | 1.1
CC(N1CCOC1=O)S(=O)(=O)c1ccccc1 (stereo not given) | 1 | -1 | -2 | 1
Cc1cc(C)n(C(=O)CNC(=O)c2cccs2)n1 | 0.9 | 13 | 18 | 0.8
SMILES | CYP2C9 act | CYP2C9 inh | CYP2C19 inhib | CYP2C19 activ
COC(=O)c1cccc(N(C(=O)c2cnccn2)C(C(=O)NC2CCCCC2)c2cn(C)nc2C)c1 (stereo not given) | 1.1 | -8 | 3 | 1
COc1cc(N=c2ssnc2Cl)cc(OC)c1 | 0 | 100* | 48 | 0.5
CC(=O)C1=C(C)NC(C)=C(C(C)=O)C1c1ccc(-c2ccccc2Cl)o1 | 0 | 97* | 86* | 0.1
CCCn1nc(NC(=O)c2cccs2)c2cc3ccccc3nc21 | 0.5 | 48 | 26 | 0.7
CCCCSc1c(C)c2cc3c(cc2[nH]c1=O)OCO3 | 0.9 | 12 | 86* | 0.1
COC(=O)c1c(C)oc2ccc(OC(=O)c3cccs3)cc12 | 0.1 | 85* | -1 | 1
O=C(CCNS(=O)(=O)c1cccc2nsnc12)N1CC(=O)N(CCc2ccccc2)C(=O)C1 | 1 | 4 | 12 | 0.9
CC(C(=O)OCc1nnc(-c2ccccc2)o1)N1C(=O)c2ccccc2C1=O (stereo not given) | 0.4 | 56* | 22 | 0.8
Cc1onc(-c2c(Cl)cccc2Cl)c1C(=O)N1CCCc2ccccc21 | 0.2 | 82* | 91* | 0.1
COC(=O)c1cn(CC(=O)NC2CCCCC2)c2ccccc12 | 0.9 | 8 | 9 | 0.9
Cc1ccc(C(=O)CSc2nnc(-c3ccccc3N)n2C)cc1 | 0.7 | 31 | 27 | 0.7
Cc1cc2cc(CNC(=O)c3ccc(S(=O)(=O)N4CCCCC4)cc3)ccc2[nH]1 | 0.2 | 79* | 34 | 0.7
Cc1ccccc1Cn1nnc(C(=O)Nc2cccc(C)c2C)c1N | 1.4 | -35 | 54* | 0.5
Cc1cnc(C(=O)N2CCN(S(=O)(=O)c3ccc4ccccc4c3)CC2)cn1 | 1.2 | -15 | 23 | 0.8
Cc1ccc(-c2nc(C3CCN(S(C)(=O)=O)CC3)no2)cc1 | 1.1 | -8 | -6 | 1.1
CN(C)P(=NC(=O)COc1ccc(Cl)cc1Cl)(N(C)C)N(C)C | 1 | 3 | 92* | 0.1
CC(=O)c1c(C)[nH]c(C(=O)OCC(=O)N2CCN(S(=O)(=O)c3ccc(C)cc3C)CC2)c1C | 0.5 | 50* | 61* | 0.4
COc1cccc(-n2nnnc2SCC(=O)NCCc2ccccc2)c1 | 0.9 | 13 | 93* | 0.1
COC(=O)C(C)Sc1nnc(-c2ccncc2)o1 (stereo not given) | 0.8 | 20 | 89* | 0.1
O=C1C2C(c3ccccc3)C=CC(c3ccccc3)C2C(=O)N1CCO (stereo not given) | 0.3 | 74* | 99* | 0
Cc1nnc2n(Cc3ccccc3)c(=O)c3c4c(sc3n12)COC(C(C)C)C4 (stereo not given) | 0.7 | 34 | 5 | 1
CC(=O)N1CCc2cc(Br)cc(S(=O)(=O)N3CCCCCC3)c21 | 1.4 | -41 | 37 | 0.6
Cc1ccc(S(=O)(=O)N2CCN(C(=O)N3CCOCC3)C2c2ccc(N(C)C)cc2)cc1 (stereo not given) | 1.4 | -39 | 41 | 0.6
COc1ccc(OC)c2c(C)cc(N3CCCN(C)CC3)nc12 | 1.2 | -17 | 12 | 0.9
O=C(/C=C/c1ccc(Cl)cc1)c1cccnc1 | 0.5 | 52* | 94* | 0.1
SMILES | CYP2C9 act | CYP2C9 inh | CYP2C19 inhib | CYP2C19 activ
Cc1cc(C(=O)OCC(=O)NCCC(C)C)c2ccccc2n1 | 2.4* | -137 | 21 | 0.8
CNC(=S)N1N=C(c2ccc(C)cc2)CC1c1ccc(OC)cc1 (stereo not given) | 0.1 | 93* | 77* | 0.2
COc1ccc(NS(=O)(=O)c2ccc(N3C(=O)CCC3=O)cc2)cc1 | 0.3 | 70* | 86* | 0.1
c1ccc2[nH]c(CSc3ncnc4c3oc3ccccc34)nc2c1 | 0 | 97* | 69* | 0.3
Cc1nc2sccc2c(=O)n1-c1cccc(Cl)c1 | 0.9 | 14 | 70* | 0.3
CCN1CCN(S(=O)(=O)Cc2ccccc2)CC1 | 1.5 | -49 | 52* | 0.5
CN(CC(=O)Nc1ccc(Cl)cc1)S(=O)(=O)c1cccc2cccnc12 | 0.3 | 68* | 48 | 0.5
COc1ccc(S(=O)(=O)Nc2c(C(=O)O)[nH]c3ccccc23)c(OC)c1 | 0.4 | 61* | 6 | 0.9
Cc1ccccc1CNC(=O)c1ccccc1C | 0.9 | 9 | 54* | 0.5
OCc1ccccc1N=c1ssnc1Cl | 1 | 5 | -2 | 1

Assay outcomes deposited in PubChem by Sanford-Burnham Center for Chemical Genomics.
